The record followed here is PubChem BioAssay (NCATS).

The structures appear in SMILES notation. Results filed as inconclusive are left out. Unmarked numbers belong to inactive results. The source made the active and inactive calls. The call rests on the fitted dose curve; in most records, active means well fitted cell-killing curve with a large enough effect; inconclusive means small, poorly fitted or top-dose-only effect, or effect the other way; inactive means no such curve, though single readings can be large or run the other way.

Assay [1] is described as follows: Quantitative High-Throughput drug screen in 47 multiple myeloma cell lines against the NCATS MIPE library collection: MM1S_ATCC cell viability assay (AID 1918980). Further: nearly all actives have a fitted effect of over 45% in size. In a few lines: (§1)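 Cells were exposed to library compounds for 48 hours, after which ATP was measured by CellTiter-Glo. Signal was taken as median relative luminescence units.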
A short description of assay [2]: Quantitative High-Throughput drug screen in 47 multiple myeloma cell lines against the NCATS MIPE library collection: MM1R_ATCC cell viability assay (AID 1918981). Further: nearly all actives have a fitted effect of over 35% in size. In a few lines:
as §1

The nature of assay [3]: Quantitative High-Throughput drug screen in 47 multiple myeloma cell lines against the NCATS MIPE library collection: KMS28PE_JCRB cell viability assay (AID 1918983). Further: nearly all actives have a fitted effect of over 35% in size. The gist of the method: as §1
Assay [4] can be described thus: Quantitative High-Throughput drug screen in 47 multiple myeloma cell lines against the NCATS MIPE library collection: KMS34_JCRB cell viability assay (AID 1918985). Further: nearly all actives have a fitted effect of over 40% in size. In a few lines:
as §1

Assay [5] can be described thus: Quantitative High-Throughput drug screen in 47 multiple myeloma cell lines against the NCATS MIPE library collection: OCIMY7_PLB cell viability assay (AID 1918987). Further: nearly all actives have a fitted effect of over 65% in size. The note with it: OCI-MY7 myeloma viability, CellTiter-Glo ATP, 48 h; viability (% of DMSO): at 45.8 µM (top of the series). In a few lines: as §1
The nature of assay [6]: Quantitative High-Throughput drug screen in 47 multiple myeloma cell lines against the NCATS MIPE library collection: OCIMY5_PLB cell viability assay (AID 1918988). Further: nearly all actives have a fitted effect of over 65% in size. In a few lines:
as §1

The nature of assay [7]: Quantitative High-Throughput drug screen in 47 multiple myeloma cell lines against the NCATS MIPE library collection: OPM1_PLB cell viability assay (AID 1918989). Further: nearly all actives have a fitted effect of over 40% in size. The gist of the method: as §1
A short description of assay [8]: Quantitative High-Throughput drug screen in 47 multiple myeloma cell lines against the NCATS MIPE library collection: SKMM1_PLB cell viability assay (AID 1919863). Further: nearly all actives have a fitted effect of over 35% in size. The following applies: SKMM1 myeloma viability, CellTiter-Glo ATP, 48 h; viability: stronger effect = lower value. In a few lines: as §1
For orientation: ATP-based viability assays read luminescence as a measure of living cells.

Assay [9] in a line: Quantitative High-Throughput drug screen in 47 multiple myeloma cell lines against the NCATS MIPE library collection: LP1_DSMZ cell viability assay (AID 1918982). Further: nearly all actives have a fitted effect of over 35% in size. In a few lines: as §1
Assay [10] in a line: Quantitative High-Throughput drug screen in 47 multiple myeloma cell lines against the NCATS MIPE library collection: L363_DSMZ cell viability assay (AID 1918984). Further: nearly all actives have a fitted effect of over 40% in size. In a few lines: as §1
Potency means the concentration at half of the fitted maximal effect.

As for `C[C@H]1[C@@H](OC(=O)CCC(=O)O)O[C@@H]2O[C@@]3(C)CC[C@@H]4[C@H](C)CC[C@@H]1[C@@]24OO3`, the Potency was 18.7 µM (active) in assay [1]; 14.8 µM (active) in assay [2]; 5.26 µM (active) in [3]; 1.32 µM (active) in assay [4]; 0.833 µM (active) in assay [5]; 4.69 µM (active) in assay [6]. Also, the Potency in assay [7] is 2.96 µM (active); in assay [8] it was 4.69 µM (active).

As a reminder, the viability is a read-out of living cells in per cent, often relative to untreated cells. On to `CC(=O)O[C@H]1C[C@@H]2CC[C@H]3[C@H]4C[C@H]([N+]5(C)CCCCC5)[C@@H](OC(C)=O)[C@@]4(C)CC[C@@H]3[C@@]2(C)C[C@H]1N1CCCCC1`, for which the Potency in assay [1] was 6.62 µM (active); in [3] it was 0.332 µM (active). In addition, the Potency result in assay [9], in assay [10], in assay [5] and in assay [7] was “inactive” each time. Besides, the viability in assay [8] was 143%.

`COc1cc(O)c2c(c1)C1OC1C[C@H](O)[C@H](O)C(=O)C=CC[C@H](C)OC2=O` (stereo partly specified): the Potency in assay [1] was 2.96 µM (active); in assay [9], 5.26 µM (active); in assay [3] it was 5.9 µM (active); in assay [10], 2.35 µM (active); in [4] it was 2.35 µM (active); in assay [5], 0.372 µM (active). Further, the Potency is 3.72 µM (active) in assay [6] and 4.69 µM (active) in assay [8].

Regarding `CCOC(=O)C1=C(C)NC(=S)NC1c1cccc(O)c1` (stereo unspecified), the Potency in [1] was 0.0418 µM (active); in assay [2], 0.0296 µM (active); in [3], 0.0833 µM (active); in [4], 0.0833 µM (active); in [5], 0.105 µM (active); in assay [6], 0.0235 µM (active). Besides, the Potency in [7] is 0.0296 µM (active); in assay [8], 0.0526 µM (active).

As to `N#CC(=C(O)c1ccc(Cl)cc1Cl)c1nc2cc(Cl)ccc2c(=O)[nH]1`, the Potency result in [1], in assay [9], in [3], in assay [10], in [5] and in assay [7] was “inactive” throughout.

Regarding `COc1cc2c(cc1OC)[C@@H]1C(=O)c3ccc4c(c3O[C@@H]1CO2)C=CC(C)(C)O4`, the Potency was 2.96 µM (active) in assay [1]; 0.0296 µM (active) in assay [9]; 0.418 µM (active) in [3]; 0.0264 µM (active) in assay [10]; 23.5 µM (active) in assay [4]; 0.418 µM (active) in [5]. Further, the Potency in assay [6] was 0.148 µM (active); in assay [8] it was 13.2 µM (active).

With `CCC(C(=O)O)C1CCC(C)C(C(C)C(O)C(C)C(=O)C(CC)C2OC3(C=CC(O)[C@@]4(CC[C@](C)(C5CC[C@@](O)(CC)C(C)O5)O4)O3)C(C)CC2C)O1` (stereo partly specified), the Potency in assay [1] was 2.35 µM (active); in [9], 4.69 µM (active); in assay [3], 16.6 µM (active); in assay [10] it was 0.833 µM (active); in assay [4] it was 6.62 µM (active); in assay [5], 2.96 µM (active). The Potency was 0.372 µM (active) in assay [6], 1.32 µM (active) in assay [7] and 2.64 µM (active) in assay [8].

On to `Cc1cc(Nc2ncc3c(n2)N(C)C(=O)N(c2cc(NC(=O)c4cccc(C(F)(F)F)c4)ccc2C)C3)n(C)n1`, for which the Potency in assay [1] was 0.935 µM (active); in assay [2], 1.32 µM (active); in [3] it was 1.32 µM (active); in [10] it was 1.32 µM (active); in assay [5] it was 0.526 µM (active); in assay [6], 0.935 µM (active). The Potency in assay [7] was 0.235 µM (active).

Consider `N#Cc1ccc(COC[C@H]2O[C@@H](n3c(NCc4ccc(Cl)c(Cl)c4)nc4c(N)ncnc43)[C@@H](O)[C@@H]2O)cc1`, for which the Potency in assay [1] was 18.7 µM (active); in assay [2] it was 3.72 µM (active); in [3] it was 5.9 µM (active); in assay [4], 16.6 µM (active); in assay [6] it was 3.72 µM (active); in [7], 5.26 µM (active). Further, the Potency in assay [8] was 2.96 µM (active).

Turning to `COC(=O)C1C2CC3c4[nH]c5cc(OC)ccc5c4CCN3CC2CC(OC(=O)c2cc(OC)c(OC)c(OC)c2)C1OC` (stereo unspecified), the Potency was 14.8 µM (active) in [1]; 13.2 µM (active) in [2]; 14.8 µM (active) in [3]; 16.6 µM (active) in assay [5]; 23.5 µM (active) in assay [7].

Take `C[C@]12CCC(=O)C=C1[C@@H]1CC1[C@H]1[C@H]3[C@@H]4C[C@H]4[C@@]4(CCC(=O)O4)[C@@]3(C)CC[C@H]12` (stereo partly specified): the Potency result in assay [1], in [2], in [3], in assay [10] and in [7] was “inactive” each time.

Turning to `CC(=O)C1=C(O)C=C2Oc3c(C(C)=O)c(O)c(C)c(O)c3C2(C)C1=O` (stereo unspecified), the Potency entry in assay [1], in assay [2], in assay [3] and in [4] was “inactive” throughout. Moreover, the Potency in [6] was 0.0012 µM (active).

Turning to `CC(C)NC[C@@H](C(=O)N1CCN(c2ncnc3c2[C@H](C)C[C@H]3O)CC1)c1ccc(Cl)cc1`, the Potency in assay [1] is 0.0469 µM (active); in assay [2], 0.105 µM (active); in assay [3], 1.48 µM (active); in [10], 0.0372 µM (active); in assay [4], 14.8 µM (active); in [6], 1.66 µM (active). In addition, the Potency in [7] is 0.372 µM (active); in assay [8], 10.5 µM (active).

For `O=C(Nc1cc2cc[nH]c2cn1)c1ccccc1`, the Potency was 14.8 µM (active) in assay [1]; 7.43 µM (active) in [2]; 11.8 µM (active) in assay [3]; 6.62 µM (active) in [10]; 5.26 µM (active) in assay [6]; 14.8 µM (active) in assay [7]. The Potency in assay [8] is 11.8 µM (active).

As for `N#Cc1c(C2CCNCC2)cc(-c2c(O)cccc2OCC2CC2)nc1N`, the Potency in assay [1] is 16.6 µM (active); in [2], 20.9 µM (active); in assay [3], 26.4 µM (active); in assay [5], 2.35 µM (active); in assay [6], 14.8 µM (active); in assay [7] it was 20.9 µM (active). In addition, in assay [8], the Potency was 18.7 µM (active).

As for `CN(C)CCN1C(=O)c2cccc3cc(N)cc(c23)C1=O`, the Potency is 14.8 µM (active) in [1]; 20.9 µM (active) in assay [9]; 16.6 µM (active) in assay [3]; 16.6 µM (active) in [10]; 23.5 µM (active) in assay [6]; 18.7 µM (active) in assay [8].

Take `Cc1[nH]c(C=C2C(=O)Nc3ccccc32)c(C)c1CCC(=O)O`: the Potency was 0.0833 µM (active) in [1]; 0.526 µM (active) in assay [2]; 9.35 µM (active) in [10]; 18.7 µM (active) in assay [6]; 23.5 µM (active) in assay [7].
